How the values were obtained:
Experiment in all cases: log2 ratio of Biotin-Ahx-Ub-VS probe labelling (fragment/DMSO); higher = less target engagement (more negative = stronger competition), active = hit call of the paper (q ≤ 0.05, log2 ratio ≤ -1)
Details in all cases: compound concentration: 200 uM; treatment time: 3 h
[1] = target: T1, USP42 (UniProt Q9H9J4)
T1 sequence (whole entry): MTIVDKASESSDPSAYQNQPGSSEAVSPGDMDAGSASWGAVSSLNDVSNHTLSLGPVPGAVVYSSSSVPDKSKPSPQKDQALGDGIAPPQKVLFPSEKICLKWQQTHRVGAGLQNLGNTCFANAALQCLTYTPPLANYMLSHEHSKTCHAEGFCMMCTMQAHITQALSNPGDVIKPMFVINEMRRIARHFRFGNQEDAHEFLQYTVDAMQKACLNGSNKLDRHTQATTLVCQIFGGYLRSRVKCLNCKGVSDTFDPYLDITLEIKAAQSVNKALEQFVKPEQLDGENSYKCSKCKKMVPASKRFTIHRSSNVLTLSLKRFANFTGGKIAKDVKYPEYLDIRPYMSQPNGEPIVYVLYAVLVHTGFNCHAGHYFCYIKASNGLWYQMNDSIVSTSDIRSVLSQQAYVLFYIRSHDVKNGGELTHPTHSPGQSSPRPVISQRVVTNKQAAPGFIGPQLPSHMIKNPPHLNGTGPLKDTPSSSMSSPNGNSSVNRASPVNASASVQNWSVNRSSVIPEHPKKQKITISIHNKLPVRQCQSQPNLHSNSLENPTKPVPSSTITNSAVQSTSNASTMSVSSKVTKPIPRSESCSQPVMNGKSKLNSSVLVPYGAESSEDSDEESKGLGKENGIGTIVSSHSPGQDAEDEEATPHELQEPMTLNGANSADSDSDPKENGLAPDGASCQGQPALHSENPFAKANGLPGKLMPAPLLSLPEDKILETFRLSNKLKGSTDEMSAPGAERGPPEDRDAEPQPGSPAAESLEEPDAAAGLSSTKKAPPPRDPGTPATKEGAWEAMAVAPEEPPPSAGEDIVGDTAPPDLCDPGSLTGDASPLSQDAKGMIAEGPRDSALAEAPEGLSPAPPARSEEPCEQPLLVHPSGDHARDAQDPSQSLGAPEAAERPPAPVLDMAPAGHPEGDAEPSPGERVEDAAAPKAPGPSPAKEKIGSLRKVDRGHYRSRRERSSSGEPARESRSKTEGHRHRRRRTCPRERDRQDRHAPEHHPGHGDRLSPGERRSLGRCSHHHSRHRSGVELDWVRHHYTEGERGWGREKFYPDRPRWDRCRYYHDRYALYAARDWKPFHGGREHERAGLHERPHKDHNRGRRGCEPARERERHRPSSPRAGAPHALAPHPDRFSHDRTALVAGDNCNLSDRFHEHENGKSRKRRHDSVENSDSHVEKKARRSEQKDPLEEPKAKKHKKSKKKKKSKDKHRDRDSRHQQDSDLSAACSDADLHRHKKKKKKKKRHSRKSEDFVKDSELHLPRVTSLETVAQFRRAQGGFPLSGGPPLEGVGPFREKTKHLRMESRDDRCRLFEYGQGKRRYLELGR
In short: (§1)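 Values give the average log2 ratio of fragment to vehicle, assessed by unpaired t-test on global-median-normalised Spectronaut label-free quantities. Proteins needed ≥2 unique peptides. HEK293T lysate (495 µg per sample) was treated in triplicate with fragment at 200 µM or vehicle for 3 h and then with Biotin-Ahx-Ub-VS at 0.5 µM final for 1 h. Labelled DUBs were NeutrAvidin-enriched, digested and run by diaPASEF LC-MS/MS.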

[2] = target: USP46 (UniProt P62068)
In short: as §1

[3] = target: T2, USP47 (UniProt Q96K76)
T2 sequence (whole entry): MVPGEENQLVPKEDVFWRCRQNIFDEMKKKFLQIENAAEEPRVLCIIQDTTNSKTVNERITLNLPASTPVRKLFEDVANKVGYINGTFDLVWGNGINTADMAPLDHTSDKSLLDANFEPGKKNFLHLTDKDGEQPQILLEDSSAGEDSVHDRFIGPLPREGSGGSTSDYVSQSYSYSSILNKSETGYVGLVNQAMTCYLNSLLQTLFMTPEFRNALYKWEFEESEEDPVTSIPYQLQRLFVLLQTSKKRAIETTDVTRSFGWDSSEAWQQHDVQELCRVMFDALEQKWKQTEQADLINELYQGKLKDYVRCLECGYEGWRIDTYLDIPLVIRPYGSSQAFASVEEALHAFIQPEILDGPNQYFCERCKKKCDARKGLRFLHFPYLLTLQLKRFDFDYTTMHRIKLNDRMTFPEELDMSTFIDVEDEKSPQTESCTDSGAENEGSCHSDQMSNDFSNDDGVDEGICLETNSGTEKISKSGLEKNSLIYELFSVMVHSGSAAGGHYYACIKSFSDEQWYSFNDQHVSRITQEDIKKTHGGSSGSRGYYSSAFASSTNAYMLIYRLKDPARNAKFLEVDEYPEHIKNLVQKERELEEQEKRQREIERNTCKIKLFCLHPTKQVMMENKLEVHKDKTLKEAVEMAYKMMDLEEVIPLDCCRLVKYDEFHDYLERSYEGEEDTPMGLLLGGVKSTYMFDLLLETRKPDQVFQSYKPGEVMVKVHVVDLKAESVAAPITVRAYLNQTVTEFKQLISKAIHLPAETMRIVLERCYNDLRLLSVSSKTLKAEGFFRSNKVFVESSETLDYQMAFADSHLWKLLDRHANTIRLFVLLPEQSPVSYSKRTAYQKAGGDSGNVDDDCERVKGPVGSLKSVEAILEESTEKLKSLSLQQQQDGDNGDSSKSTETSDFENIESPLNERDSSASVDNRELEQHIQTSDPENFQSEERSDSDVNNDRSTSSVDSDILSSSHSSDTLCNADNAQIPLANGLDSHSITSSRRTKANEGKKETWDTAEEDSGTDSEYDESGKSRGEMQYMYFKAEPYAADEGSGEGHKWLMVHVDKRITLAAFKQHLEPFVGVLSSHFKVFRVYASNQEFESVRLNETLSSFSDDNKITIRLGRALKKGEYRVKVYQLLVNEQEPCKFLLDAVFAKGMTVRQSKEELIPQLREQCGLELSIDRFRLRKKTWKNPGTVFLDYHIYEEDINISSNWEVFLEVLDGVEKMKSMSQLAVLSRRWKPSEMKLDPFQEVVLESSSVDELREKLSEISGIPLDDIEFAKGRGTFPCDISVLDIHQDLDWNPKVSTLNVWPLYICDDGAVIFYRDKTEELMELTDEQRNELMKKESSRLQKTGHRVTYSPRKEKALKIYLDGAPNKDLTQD
In short: as §1

[4] = target: T3, USP48 (UniProt Q86UV5)
T3 sequence (whole entry): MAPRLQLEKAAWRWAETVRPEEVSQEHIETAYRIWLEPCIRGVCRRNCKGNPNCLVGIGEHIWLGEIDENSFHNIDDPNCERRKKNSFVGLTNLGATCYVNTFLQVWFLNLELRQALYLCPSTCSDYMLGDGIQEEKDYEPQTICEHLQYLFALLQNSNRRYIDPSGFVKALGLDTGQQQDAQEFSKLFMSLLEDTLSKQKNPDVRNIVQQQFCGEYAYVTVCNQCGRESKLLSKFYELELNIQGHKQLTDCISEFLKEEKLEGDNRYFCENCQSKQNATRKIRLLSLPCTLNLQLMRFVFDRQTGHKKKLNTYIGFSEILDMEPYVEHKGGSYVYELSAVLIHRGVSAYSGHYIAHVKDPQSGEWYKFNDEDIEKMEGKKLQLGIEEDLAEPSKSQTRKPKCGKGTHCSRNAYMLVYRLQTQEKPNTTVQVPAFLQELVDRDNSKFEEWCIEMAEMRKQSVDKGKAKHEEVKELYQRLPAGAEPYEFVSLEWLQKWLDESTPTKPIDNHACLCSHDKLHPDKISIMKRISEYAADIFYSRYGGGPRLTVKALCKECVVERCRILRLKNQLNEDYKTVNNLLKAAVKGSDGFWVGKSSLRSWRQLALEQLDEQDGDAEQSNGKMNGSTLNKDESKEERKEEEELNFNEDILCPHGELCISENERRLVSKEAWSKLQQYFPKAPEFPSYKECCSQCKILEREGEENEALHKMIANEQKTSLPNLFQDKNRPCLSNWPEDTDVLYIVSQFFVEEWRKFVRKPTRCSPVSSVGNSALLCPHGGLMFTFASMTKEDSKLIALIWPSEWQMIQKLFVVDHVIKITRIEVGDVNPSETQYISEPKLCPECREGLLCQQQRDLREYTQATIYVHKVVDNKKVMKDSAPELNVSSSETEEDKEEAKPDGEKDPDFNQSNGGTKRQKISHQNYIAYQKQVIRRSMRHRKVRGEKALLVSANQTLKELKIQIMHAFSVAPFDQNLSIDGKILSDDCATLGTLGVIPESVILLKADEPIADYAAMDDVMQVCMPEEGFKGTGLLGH
In short: as §1

[5] = target: T4, USP5 (UniProt P45974)
T4 sequence (whole entry): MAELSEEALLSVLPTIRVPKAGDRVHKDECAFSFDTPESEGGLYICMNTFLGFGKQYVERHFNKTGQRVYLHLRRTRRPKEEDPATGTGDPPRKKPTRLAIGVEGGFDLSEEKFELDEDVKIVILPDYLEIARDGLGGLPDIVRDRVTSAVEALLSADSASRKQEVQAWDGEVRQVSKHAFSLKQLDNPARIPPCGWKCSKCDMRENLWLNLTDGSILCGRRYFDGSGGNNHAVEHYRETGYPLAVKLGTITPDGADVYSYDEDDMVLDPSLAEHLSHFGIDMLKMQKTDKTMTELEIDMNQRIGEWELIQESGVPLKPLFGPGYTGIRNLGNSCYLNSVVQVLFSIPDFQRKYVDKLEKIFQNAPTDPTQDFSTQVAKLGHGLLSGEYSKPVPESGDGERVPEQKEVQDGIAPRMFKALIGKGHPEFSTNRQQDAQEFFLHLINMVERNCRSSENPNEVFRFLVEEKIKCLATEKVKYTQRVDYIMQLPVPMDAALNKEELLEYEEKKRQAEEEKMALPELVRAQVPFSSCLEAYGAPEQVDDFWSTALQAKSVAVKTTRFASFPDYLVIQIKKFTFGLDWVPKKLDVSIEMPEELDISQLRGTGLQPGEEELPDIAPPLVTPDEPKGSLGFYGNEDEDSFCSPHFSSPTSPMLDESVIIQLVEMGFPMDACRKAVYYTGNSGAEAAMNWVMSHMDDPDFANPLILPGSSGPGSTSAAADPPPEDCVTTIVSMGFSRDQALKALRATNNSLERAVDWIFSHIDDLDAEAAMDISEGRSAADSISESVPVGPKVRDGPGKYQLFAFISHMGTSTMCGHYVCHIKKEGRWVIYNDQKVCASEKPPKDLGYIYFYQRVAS
In short: as §1

[6] = target: USP54 (UniProt Q70EL1)
In short: as §1

[7] = target: USP7 (UniProt Q93009)
In short: as §1

[8] = target: T5, USP8 (UniProt P40818)
T5 sequence (whole entry): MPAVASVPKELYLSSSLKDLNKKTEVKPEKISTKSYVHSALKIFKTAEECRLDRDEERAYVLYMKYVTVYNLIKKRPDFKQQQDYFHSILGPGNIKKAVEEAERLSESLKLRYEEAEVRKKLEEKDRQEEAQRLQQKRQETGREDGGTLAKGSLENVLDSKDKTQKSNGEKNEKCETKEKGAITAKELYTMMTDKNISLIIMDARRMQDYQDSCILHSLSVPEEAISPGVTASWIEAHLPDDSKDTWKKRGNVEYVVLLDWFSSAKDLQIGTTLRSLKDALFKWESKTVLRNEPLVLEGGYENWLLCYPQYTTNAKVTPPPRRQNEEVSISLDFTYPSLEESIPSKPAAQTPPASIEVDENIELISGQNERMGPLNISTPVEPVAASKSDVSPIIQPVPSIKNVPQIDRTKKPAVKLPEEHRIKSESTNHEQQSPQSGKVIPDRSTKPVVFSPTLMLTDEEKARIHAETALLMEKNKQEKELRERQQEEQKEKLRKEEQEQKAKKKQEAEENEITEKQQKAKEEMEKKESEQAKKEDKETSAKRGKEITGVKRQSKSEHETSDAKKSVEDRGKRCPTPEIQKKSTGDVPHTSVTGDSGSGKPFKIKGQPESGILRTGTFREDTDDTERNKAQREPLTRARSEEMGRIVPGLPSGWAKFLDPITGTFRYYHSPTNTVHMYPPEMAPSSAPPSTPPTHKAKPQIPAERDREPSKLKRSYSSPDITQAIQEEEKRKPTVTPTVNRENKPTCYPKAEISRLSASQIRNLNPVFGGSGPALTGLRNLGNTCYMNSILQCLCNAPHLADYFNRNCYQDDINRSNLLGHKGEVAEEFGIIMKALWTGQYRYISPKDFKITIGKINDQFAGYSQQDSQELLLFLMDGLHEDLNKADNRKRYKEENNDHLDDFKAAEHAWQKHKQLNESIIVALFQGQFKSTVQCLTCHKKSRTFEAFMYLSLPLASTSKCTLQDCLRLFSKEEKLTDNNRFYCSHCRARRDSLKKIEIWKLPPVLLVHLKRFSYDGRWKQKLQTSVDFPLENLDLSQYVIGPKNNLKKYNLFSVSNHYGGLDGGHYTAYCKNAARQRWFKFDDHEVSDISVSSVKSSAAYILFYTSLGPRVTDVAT
In short: as §1

[9] = target: USP9X (UniProt Q93008)
In short: as §1

[10] = target: UniProt O00487
In short: as §1

Measured: log2 ratio of Biotin-Ahx-Ub-VS probe labelling

Chain of USP7 (Q93009 whole entry, looked up): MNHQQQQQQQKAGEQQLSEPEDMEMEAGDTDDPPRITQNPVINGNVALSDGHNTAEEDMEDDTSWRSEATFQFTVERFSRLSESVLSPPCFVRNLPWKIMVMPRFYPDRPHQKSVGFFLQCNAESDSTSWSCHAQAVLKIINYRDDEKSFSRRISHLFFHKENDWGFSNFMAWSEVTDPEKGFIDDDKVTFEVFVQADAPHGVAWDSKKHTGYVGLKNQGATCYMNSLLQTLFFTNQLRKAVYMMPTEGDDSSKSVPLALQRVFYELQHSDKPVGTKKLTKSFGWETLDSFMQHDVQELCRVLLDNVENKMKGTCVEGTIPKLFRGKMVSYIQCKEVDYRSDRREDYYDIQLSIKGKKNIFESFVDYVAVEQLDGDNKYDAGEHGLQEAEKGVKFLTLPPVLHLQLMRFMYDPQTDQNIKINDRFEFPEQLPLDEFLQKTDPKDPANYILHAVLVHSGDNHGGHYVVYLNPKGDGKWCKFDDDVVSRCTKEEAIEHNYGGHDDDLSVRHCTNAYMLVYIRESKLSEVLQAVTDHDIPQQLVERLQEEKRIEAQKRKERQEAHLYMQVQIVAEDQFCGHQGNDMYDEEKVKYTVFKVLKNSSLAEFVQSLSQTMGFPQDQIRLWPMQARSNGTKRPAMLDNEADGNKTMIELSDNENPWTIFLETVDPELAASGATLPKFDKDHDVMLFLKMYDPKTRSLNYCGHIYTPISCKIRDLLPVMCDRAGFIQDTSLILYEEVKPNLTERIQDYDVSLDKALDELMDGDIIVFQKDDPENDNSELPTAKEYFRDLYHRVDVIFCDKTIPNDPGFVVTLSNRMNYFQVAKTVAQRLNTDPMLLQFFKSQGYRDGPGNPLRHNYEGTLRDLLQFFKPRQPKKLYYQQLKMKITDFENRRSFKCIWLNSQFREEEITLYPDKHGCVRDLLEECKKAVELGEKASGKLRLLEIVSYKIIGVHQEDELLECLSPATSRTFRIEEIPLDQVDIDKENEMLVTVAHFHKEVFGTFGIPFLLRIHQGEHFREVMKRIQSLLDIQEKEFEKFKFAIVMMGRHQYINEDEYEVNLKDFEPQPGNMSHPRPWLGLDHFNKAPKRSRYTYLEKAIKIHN
Chain of UniProt O00487 (O00487 whole entry): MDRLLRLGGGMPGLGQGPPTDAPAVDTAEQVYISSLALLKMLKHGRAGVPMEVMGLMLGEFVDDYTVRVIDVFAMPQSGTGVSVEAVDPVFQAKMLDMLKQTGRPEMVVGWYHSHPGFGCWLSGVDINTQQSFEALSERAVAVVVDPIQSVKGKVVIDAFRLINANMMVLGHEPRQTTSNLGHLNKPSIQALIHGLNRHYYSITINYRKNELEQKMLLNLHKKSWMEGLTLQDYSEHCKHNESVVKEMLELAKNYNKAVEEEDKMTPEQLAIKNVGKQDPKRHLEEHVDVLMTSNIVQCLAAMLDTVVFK
Chain of USP54 (Q70EL1 whole entry): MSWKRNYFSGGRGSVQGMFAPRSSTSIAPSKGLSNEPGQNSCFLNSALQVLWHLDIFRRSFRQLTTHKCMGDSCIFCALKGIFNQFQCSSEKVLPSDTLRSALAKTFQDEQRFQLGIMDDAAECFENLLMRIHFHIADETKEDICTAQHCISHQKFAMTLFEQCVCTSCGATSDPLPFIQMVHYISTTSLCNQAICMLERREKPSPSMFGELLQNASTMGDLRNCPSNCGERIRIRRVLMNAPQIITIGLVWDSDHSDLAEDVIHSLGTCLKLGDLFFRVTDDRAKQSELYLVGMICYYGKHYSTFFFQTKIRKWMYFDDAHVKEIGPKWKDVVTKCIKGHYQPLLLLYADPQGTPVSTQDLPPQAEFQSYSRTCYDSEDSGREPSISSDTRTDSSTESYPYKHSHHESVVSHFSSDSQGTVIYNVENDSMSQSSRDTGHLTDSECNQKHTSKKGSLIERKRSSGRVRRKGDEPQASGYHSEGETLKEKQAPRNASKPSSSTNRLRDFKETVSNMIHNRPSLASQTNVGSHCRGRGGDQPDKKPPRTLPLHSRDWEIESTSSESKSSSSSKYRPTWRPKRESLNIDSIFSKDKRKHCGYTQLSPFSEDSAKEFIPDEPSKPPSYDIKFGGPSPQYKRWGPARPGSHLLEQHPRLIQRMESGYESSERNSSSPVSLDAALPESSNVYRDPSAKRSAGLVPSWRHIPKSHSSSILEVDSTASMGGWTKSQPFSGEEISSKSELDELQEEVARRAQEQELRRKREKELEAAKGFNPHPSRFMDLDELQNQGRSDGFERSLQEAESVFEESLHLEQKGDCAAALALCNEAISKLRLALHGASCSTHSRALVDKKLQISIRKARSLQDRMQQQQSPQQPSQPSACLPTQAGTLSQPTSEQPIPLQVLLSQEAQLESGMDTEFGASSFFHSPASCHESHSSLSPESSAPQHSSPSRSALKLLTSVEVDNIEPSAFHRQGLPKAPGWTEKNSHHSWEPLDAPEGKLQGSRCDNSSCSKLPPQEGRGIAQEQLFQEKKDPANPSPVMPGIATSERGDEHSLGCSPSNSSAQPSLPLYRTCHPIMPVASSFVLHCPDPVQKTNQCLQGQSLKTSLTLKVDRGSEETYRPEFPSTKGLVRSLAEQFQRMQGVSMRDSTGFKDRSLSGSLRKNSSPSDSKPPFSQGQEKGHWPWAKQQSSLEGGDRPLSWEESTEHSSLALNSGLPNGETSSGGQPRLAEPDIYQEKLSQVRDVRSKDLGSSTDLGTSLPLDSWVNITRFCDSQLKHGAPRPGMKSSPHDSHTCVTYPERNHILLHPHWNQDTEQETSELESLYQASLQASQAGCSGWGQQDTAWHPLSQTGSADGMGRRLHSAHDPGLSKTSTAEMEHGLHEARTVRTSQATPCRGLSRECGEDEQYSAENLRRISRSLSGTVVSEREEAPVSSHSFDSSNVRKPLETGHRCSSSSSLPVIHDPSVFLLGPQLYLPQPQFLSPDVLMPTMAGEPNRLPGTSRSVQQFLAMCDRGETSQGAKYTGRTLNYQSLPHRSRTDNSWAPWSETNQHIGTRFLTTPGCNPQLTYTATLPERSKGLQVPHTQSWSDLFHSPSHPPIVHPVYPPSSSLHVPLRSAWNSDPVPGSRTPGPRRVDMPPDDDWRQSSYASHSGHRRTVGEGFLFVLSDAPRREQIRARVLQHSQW
Chain of USP46 (P62068 whole entry): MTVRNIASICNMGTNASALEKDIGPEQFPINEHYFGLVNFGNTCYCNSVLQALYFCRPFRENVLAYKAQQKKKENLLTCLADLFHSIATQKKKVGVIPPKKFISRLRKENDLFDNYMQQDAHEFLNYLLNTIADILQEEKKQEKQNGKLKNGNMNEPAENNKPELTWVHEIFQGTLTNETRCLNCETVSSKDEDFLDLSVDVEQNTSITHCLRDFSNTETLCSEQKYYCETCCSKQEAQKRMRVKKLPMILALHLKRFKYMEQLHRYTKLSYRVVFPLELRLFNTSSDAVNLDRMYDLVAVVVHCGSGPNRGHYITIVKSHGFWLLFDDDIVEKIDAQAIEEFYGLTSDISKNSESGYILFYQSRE

CN(C)S(=O)(=O)c1ccccc1CNC(=O)CCl
inactive: [1] 0.185 | [2] 0.0777 | [3] -0.336 | [4] -0.169 | [5] 0.419 | [6] 0.535 | [7] -0.218 | [8] -0.15 | [9] -0.0424 | [10] 0.0834

Cc1ncsc1CCNC(=O)CCl
inactive: [1] 0.0552 | [2] 0.359 | [3] 0.687 | [4] 0.00776 | [5] 0.325 | [6] 0.227 | [7] 0.0797 | [8] 0.298 | [9] -0.0257 | [10] 0.339

O=C(CCl)N1CCCCCC1c1ncon1 (stereo not given)
inactive: [1] -0.342 | [2] 0.113 | [3] -0.552 | [4] -0.467 | [5] 0.214 | [6] 0.731 | [7] -0.491 | [8] -0.0227 | [9] -0.226 | [10] -0.0641

O=C(CCl)N1CCOC2(CCC2)CC1
inactive: [1] -0.307 | [2] 0.0174 | [3] -0.785 | [4] -0.374 | [5] 0.235 | [6] -0.505 | [7] -0.145 | [8] -0.275 | [9] -0.0935 | [10] 0.0511
